From PubChem BioAssay
Most compounds without a hit are left out; they make up all but 2.3% or so of the library.
C diff HTS – C. difficile growth inhibitors, primary screen, HTS; Clostridium difficile clinical isolate growth, OD600, 24 h; hits give low values; growth activity, negative = inhibition, % at 16 µg/mL (by protocol); hit rate 0.25% among 86,000;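 active = mean growth activity at or below -80% and every replicate also at or below -80%; inconclusive = mean at or below -80% but some replicate above -80%; inactive = mean growth activity above -80%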
Pf Dd2 inh – P. falciparum Dd2 growth inhibitors, primary screen, SYBR Green fluorescence, single dose replicates; activity change, % at 10 µM; 72 h; hits give low values; hit rate 2.3% among 94,000; in the data active = activity change below about -80%; inconclusive = no clear call, values can overlap the other calls
A number is an active result; . = inactive; ? = inconclusive; / = not tested or not shown.

SMILES	C diff HTS	Pf Dd2 inh
COc1ccc(S(=O)(=O)N(C)C[C@@H]2OCCCC[C@@H](C)Oc3ccc(NC(=O)Nc4cccc5ccccc45)cc3C(=O)N([C@@H](C)CO)C[C@@H]2C)cc1	.	-83
COc1ccc(C#Cc2ccc3c(c2)O[C@H](CN(C)S(=O)(=O)c2ccccc2F)[C@@H](C)CN([C@H](C)CO)S3(=O)=O)cc1	.	-87
C[C@@H]1CCCCO[C@@H](CN(C)S(=O)(=O)c2ccc(Cl)cc2)[C@@H](C)CN([C@H](C)CO)C(=O)c2cc(NC(=O)Nc3ccc4c(c3)OCO4)ccc2O1	.	-88
N#C[C@@H]1[C@H](c2ccccc2C2=CCCCC2)[C@@H](CO)N1C(=O)c1cccc(F)c1	.	-94
C[C@H]1CN([C@@H](C)CO)S(=O)(=O)c2ccc(-c3ccc(C#N)cc3)cc2O[C@H]1CN(C)CC1CC1	.	-91.2
COc1ccc(CN(C)C[C@H]2OCCCC[C@H](C)Oc3ccc(NS(=O)(=O)c4ccc(OC)cc4)cc3C(=O)N([C@H](C)CO)C[C@@H]2C)cc1	.	.
CCCNC(=O)N1CC2(CCN(S(=O)(=O)c3ccc(OC)cc3)CC2)c2c(n(C)c3cc(OC)ccc23)[C@@H]1CO	.	-86
O=C(C[C@H]1CC[C@H](NC(=O)Nc2cc(F)ccc2F)[C@H](CO)O1)NCCCN1CCOCC1	.	.
C/C=C/c1ccc([C@H]2[C@@H](CO)N(CC3CCCC3)C23CN(C(=O)CC2CC2)C3)cc1	.	-87
C[C@@H]1CCCCO[C@@H](CN(C)C(=O)Nc2ccc(C(F)(F)F)cc2)[C@H](C)CN([C@H](C)CO)C(=O)c2cc(NC(=O)Cc3ccccc3)ccc2O1	.	.
C[C@@H]1CN([C@H](C)CO)C(=O)c2c(c3ccccc3n2C)-c2ccccc2CO[C@@H]1CN(C)C(=O)N[C@H](C)c1ccccc1	.	.
C[C@@H]1CCCCO[C@@H](CN(C)S(=O)(=O)c2cccs2)[C@@H](C)CN([C@H](C)CO)C(=O)c2cc(NC(=O)Cc3ccccc3)ccc2O1	.	.
C[C@H](CO)N1C[C@H](C)[C@@H](CN(C)Cc2cccc(O)c2)OCc2ccccc2-c2c(n(C)c3ccccc23)C1=O	.	.
COc1cccc(S(=O)(=O)N2CCC3(CC2)CN[C@H](CO)c2[nH]c4cc(OC)ccc4c23)c1	.	-87.8
COc1ccc2c3c([nH]c2c1)[C@H](CO)NCC31CCN(C(=O)c2ccccc2)CC1	.	-84.1
C[C@H](CO)N1C[C@H](C)[C@@H](CN(C)Cc2ccc(C(=O)Nc3ccccc3N)cc2)Oc2ccc(NS(C)(=O)=O)cc2CC1=O	.	.
C[C@H](CO)N1C[C@H](C)[C@H](CN(C)C(=O)Nc2ccc(-c3ccccc3)cc2)OCc2ccccc2-c2c(n(C)c3ccccc23)C1=O	.	-89
O=C(C[C@@H]1C[C@@H]2c3cc(NC(=O)NC4CCCC4)ccc3O[C@@H]2[C@H](CO)O1)NCc1ccc(-c2ccccc2)cc1	.	.
O=C(Nc1ccccc1)N1CCCCN2[C@H](CO)[C@H](c3ccc(C#Cc4ccccc4)cc3)[C@H]2C1	-101	.
COc1cccc(S(=O)(=O)N[C@@H]2CC[C@H](CCn3cc(-c4ccccc4OC)nn3)O[C@H]2CO)c1	.	.
Cc1ccc(S(=O)(=O)N(C)C[C@@H]2OCCCC[C@H](C)Oc3ccc(NS(=O)(=O)c4ccc(Cl)cc4)cc3C(=O)N([C@H](C)CO)C[C@@H]2C)cc1	.	.
COc1ccc(S(=O)(=O)N(C)C[C@H]2OCCCC[C@@H](C)Oc3ccc(NC(=O)Nc4ccc5c(c4)OCO5)cc3C(=O)N([C@H](C)CO)C[C@@H]2C)cc1	.	.
O=C(Cc1ccccc1)N1CC2(C1)[C@H](c1ccccc1)[C@H](CO)N2C(=O)c1cccnc1	.	.
O=C(C1CCC1)N1CC[C@H]2[C@H](CO)Nc3ccc(C4=CCCCC4)cc3[C@H]21	.	.
C[C@H](CO)N1C[C@H](C)[C@@H](CN(C)C(=O)Nc2ccc(F)cc2)OCc2ccccc2-c2c(n(C)c3ccccc23)C1=O	.	-92
SMILES	C diff HTS	Pf Dd2 inh
COc1ccc(NC(=O)N(C)C[C@@H]2OCc3ccccc3-c3c(n(C)c4ccccc34)C(=O)N([C@@H](C)CO)C[C@H]2C)c(OC)c1	.	.
Cc1ccc(-c2ccc([C@H]3[C@@H](CO)N4CCCCN(C(=O)Nc5cccc(F)c5)C[C@@H]34)cc2)cc1	.	.
COc1ccc(S(=O)(=O)Nc2ccc3c(c2)C(=O)N([C@@H](C)CO)C[C@@H](C)[C@@H](CN(C)C(=O)Nc2ccc(C(F)(F)F)cc2)OCCCC[C@H](C)O3)cc1	.	-87
Cc1ccc(S(=O)(=O)Nc2ccc3c(c2)C(=O)N([C@@H](C)CO)C[C@H](C)[C@H](CN(C)S(=O)(=O)c2ccc(Cl)cc2)OCCCC[C@@H](C)O3)cc1	.	-86
C[C@@H]1CN([C@@H](C)CO)C(=O)c2cccc(NC(=O)C3CC3)c2O[C@@H]1CN(C)C(=O)Nc1ccc(C(F)(F)F)cc1	.	-89
COc1ccc2c3c(n(C)c2c1)[C@@H](CO)NCC31CCN(Cc2ccccc2Cl)CC1	.	-88.4
C[C@H](CO)N1C[C@H](C)[C@H](CN(C)Cc2ccc(C(F)(F)F)cc2)Oc2c(NC(=O)C3CCCCC3)cccc2C1=O	.	.
Cc1ccccc1-c1ccc(C2[C@@H]3CN(Cc4cncnc4)C[C@H]2N3)cc1 (stereo partly drawn)	.	.
C[C@H]1CCCCO[C@H](CN(C)C(=O)Nc2ccc(C(F)(F)F)cc2)[C@@H](C)CN([C@@H](C)CO)C(=O)c2cc(NC(=O)Cc3ccccc3)ccc2O1	.	-89.1
C[C@@H]1CCCCO[C@H](CN(C)C(=O)Nc2cccc3ccccc23)[C@H](C)CN([C@@H](C)CO)C(=O)c2cc(NC(=O)Nc3ccc4c(c3)OCO4)ccc2O1	.	-83
COc1ccc(NC(=O)N(C)C[C@@H]2OCc3ccccc3-c3c(n(C)c4ccccc34)C(=O)N([C@@H](C)CO)C[C@@H]2C)cc1	/	.
C[C@@H]1CCCCO[C@@H](CN(C)S(=O)(=O)c2cccs2)[C@@H](C)CN([C@@H](C)CO)C(=O)c2cc(NC(=O)Nc3ccc4c(c3)OCO4)ccc2O1	.	.
C[C@@H]1CN([C@H](C)CO)C(=O)c2cc(NC(=O)Nc3cccc4ccccc34)ccc2O[C@H]1CN(C)C(=O)Nc1ccc(C(F)(F)F)cc1	.	.
CN1C(=O)c2cc(NC(=O)c3cccs3)ccc2OC[C@@H]2O[C@H](CC(=O)N3CCCCC3)CC[C@@H]21	/	.
O=C(C[C@H]1CC[C@H]2[C@@H](COC[C@@H](O)CN2C(=O)c2ccccc2)O1)Nc1ccccc1	.	.
CCCC#Cc1ccc([C@@H]2[C@@H](C#N)N(C(=O)C3CCCC3)[C@H]2CO)cc1	.	.
COCCNC(=O)C[C@H]1C[C@@H]2c3cc(NC(=O)CC4CC4)ccc3O[C@@H]2[C@@H](CO)O1	.	.
N#C[C@H]1[C@@H](c2ccccc2C2=CCCC2)[C@H](CO)N1C(=O)Cc1ccncc1	.	.
